Measured values reported in the supplement of paper PMC11732987, “Enantioselective OTUD7B fragment discovery through chemoproteomics screening and high-throughput optimisation” (Communications Chemistry, 2025).

Key:
Test in all cases: log2 ratio of Biotin-Ahx-Ub-VS probe labelling (fragment/DMSO); higher = less target engagement (more negative = stronger competition), active = hit call of the paper (q ≤ 0.05, log2 ratio ≤ -1)
Conditions in all cases: compound concentration: 200 uM; treatment time: 3 h
USP34 = USP34 (UniProt Q70CQ2)
USP34, sequence (Q70CQ2 whole entry, the tested form may be a part): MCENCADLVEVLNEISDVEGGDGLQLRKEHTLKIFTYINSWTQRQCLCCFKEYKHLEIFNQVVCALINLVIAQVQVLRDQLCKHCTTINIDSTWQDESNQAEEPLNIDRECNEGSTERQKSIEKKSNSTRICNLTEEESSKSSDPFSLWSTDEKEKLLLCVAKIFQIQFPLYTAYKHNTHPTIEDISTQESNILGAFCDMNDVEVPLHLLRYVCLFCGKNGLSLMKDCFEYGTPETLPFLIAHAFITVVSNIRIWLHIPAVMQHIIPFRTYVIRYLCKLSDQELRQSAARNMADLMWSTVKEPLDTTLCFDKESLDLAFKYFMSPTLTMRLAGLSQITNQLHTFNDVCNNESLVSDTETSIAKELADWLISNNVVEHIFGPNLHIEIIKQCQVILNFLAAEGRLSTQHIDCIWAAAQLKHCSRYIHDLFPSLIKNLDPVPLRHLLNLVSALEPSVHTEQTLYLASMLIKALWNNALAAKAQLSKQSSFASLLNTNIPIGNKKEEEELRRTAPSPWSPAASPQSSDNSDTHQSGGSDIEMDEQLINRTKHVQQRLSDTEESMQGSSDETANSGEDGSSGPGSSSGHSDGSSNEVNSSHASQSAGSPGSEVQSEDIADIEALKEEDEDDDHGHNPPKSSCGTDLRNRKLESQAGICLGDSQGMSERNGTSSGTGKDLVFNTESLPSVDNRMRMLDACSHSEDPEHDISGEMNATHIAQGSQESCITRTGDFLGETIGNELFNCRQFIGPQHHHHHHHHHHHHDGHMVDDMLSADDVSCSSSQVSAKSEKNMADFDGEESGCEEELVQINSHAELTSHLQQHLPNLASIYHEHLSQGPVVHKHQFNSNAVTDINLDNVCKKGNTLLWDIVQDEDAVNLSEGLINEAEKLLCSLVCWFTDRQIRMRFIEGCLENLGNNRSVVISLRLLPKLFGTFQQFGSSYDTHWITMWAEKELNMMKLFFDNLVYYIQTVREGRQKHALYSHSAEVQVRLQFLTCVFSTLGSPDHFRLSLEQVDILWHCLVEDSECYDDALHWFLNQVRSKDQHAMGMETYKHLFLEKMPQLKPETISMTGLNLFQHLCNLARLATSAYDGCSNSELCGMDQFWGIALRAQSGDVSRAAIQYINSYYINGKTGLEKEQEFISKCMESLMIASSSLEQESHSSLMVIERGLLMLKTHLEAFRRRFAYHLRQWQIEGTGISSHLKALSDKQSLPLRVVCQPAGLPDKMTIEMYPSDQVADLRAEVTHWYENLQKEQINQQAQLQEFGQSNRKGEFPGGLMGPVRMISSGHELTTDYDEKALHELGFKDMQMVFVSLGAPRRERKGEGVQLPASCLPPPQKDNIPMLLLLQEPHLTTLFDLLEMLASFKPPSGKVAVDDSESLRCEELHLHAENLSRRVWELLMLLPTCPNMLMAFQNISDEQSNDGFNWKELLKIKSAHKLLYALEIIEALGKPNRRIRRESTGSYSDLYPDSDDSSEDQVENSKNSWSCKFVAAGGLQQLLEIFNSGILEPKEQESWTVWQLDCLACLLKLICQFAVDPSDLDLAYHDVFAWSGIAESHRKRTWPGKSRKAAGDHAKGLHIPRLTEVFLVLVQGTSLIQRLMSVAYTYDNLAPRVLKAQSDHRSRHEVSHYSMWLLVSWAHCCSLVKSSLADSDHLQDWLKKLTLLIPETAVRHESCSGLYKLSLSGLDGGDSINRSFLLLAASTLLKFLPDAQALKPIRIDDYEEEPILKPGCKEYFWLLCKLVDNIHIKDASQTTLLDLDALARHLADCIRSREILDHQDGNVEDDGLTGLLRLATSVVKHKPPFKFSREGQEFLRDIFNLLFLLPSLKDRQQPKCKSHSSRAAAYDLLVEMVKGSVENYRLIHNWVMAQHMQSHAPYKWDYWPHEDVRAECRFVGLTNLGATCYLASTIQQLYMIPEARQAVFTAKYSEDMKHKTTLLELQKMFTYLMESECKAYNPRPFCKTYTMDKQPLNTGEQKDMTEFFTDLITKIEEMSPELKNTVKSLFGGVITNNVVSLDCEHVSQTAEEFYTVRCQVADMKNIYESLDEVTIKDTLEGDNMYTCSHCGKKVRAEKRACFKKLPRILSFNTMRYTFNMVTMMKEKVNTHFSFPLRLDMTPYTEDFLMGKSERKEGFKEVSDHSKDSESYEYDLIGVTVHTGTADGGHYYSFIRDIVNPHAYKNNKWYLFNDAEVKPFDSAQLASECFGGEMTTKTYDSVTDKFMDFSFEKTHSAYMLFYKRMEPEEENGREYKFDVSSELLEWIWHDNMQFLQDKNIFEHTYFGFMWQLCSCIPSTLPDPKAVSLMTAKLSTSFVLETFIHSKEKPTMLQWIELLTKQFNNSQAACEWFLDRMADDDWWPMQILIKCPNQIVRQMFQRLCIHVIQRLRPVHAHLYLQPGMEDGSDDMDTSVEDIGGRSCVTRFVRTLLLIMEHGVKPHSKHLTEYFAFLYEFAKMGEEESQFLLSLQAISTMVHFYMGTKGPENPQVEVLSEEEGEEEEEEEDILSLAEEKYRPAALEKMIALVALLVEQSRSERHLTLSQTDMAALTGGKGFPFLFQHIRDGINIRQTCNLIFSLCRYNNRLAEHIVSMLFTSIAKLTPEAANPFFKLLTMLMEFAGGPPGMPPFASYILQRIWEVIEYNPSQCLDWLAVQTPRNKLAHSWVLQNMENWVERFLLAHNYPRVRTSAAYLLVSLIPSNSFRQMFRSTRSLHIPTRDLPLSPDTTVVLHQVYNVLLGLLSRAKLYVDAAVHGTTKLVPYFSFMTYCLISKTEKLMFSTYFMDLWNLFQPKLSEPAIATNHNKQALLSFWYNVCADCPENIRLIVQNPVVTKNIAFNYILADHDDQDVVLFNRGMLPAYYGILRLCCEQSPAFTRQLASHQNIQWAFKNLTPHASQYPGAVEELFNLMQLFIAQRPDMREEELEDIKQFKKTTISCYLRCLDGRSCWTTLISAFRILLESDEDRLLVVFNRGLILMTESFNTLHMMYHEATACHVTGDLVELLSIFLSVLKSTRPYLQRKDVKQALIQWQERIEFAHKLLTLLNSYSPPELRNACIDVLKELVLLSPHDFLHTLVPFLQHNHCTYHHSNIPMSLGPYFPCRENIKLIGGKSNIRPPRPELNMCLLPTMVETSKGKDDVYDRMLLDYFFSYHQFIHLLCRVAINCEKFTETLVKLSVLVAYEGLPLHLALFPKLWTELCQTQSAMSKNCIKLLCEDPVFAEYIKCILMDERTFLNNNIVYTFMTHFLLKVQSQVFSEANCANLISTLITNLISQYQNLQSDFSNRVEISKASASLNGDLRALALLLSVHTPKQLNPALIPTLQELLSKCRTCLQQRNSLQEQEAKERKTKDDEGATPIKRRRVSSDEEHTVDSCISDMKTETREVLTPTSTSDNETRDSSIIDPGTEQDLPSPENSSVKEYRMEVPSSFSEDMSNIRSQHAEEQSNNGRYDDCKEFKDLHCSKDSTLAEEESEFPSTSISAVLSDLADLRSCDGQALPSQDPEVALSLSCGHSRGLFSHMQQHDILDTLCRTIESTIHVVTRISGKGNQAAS
How it was run: (§1)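 Triplicate samples of HEK293T lysate, 495 µg each, received fragment at 200 µM or vehicle for 3 h, followed by Biotin-Ahx-Ub-VS (0.5 µM final) for 1 h. After NeutrAvidin enrichment of labelled DUBs and LysC/trypsin digestion, peptides were run by diaPASEF LC-MS/MS. The values are average log2 fragment/vehicle ratios from global-median-normalised Spectronaut label-free quantities, tested by unpaired t-test on proteins having ≥2 unique peptides.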

USP36 = target: T1, USP36 (UniProt Q9P275)
T1 sequence (whole entry): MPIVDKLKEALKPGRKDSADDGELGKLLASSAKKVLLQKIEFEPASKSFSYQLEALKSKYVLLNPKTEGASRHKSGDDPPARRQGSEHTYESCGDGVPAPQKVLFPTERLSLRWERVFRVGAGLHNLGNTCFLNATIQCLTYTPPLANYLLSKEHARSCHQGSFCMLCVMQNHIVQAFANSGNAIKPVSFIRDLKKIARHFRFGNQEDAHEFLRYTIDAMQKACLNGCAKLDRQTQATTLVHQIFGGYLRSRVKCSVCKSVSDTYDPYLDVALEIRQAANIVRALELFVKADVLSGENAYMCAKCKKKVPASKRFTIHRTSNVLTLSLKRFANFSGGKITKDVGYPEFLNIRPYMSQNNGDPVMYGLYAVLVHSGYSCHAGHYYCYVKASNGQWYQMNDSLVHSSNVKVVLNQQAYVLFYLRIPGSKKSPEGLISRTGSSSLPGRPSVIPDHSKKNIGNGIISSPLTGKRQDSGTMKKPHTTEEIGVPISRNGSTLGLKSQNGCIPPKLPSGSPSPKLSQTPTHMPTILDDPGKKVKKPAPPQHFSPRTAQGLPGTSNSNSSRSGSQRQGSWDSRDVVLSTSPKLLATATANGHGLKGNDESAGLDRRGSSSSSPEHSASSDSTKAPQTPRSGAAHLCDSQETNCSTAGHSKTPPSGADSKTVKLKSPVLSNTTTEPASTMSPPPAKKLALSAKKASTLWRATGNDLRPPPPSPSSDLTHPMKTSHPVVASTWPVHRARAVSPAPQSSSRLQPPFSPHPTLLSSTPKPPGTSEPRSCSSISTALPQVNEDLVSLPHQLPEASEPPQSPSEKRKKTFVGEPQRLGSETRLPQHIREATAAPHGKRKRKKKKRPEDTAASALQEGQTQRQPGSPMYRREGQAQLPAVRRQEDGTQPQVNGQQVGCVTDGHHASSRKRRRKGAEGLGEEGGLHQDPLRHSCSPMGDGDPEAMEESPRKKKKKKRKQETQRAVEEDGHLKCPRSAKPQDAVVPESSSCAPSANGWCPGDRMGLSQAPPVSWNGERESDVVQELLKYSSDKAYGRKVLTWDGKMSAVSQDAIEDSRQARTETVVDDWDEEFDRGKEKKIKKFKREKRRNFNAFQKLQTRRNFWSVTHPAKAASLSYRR
How it was run: as §1

USP38 = target: T2, USP38 (UniProt Q8NB14)
T2 sequence (whole entry): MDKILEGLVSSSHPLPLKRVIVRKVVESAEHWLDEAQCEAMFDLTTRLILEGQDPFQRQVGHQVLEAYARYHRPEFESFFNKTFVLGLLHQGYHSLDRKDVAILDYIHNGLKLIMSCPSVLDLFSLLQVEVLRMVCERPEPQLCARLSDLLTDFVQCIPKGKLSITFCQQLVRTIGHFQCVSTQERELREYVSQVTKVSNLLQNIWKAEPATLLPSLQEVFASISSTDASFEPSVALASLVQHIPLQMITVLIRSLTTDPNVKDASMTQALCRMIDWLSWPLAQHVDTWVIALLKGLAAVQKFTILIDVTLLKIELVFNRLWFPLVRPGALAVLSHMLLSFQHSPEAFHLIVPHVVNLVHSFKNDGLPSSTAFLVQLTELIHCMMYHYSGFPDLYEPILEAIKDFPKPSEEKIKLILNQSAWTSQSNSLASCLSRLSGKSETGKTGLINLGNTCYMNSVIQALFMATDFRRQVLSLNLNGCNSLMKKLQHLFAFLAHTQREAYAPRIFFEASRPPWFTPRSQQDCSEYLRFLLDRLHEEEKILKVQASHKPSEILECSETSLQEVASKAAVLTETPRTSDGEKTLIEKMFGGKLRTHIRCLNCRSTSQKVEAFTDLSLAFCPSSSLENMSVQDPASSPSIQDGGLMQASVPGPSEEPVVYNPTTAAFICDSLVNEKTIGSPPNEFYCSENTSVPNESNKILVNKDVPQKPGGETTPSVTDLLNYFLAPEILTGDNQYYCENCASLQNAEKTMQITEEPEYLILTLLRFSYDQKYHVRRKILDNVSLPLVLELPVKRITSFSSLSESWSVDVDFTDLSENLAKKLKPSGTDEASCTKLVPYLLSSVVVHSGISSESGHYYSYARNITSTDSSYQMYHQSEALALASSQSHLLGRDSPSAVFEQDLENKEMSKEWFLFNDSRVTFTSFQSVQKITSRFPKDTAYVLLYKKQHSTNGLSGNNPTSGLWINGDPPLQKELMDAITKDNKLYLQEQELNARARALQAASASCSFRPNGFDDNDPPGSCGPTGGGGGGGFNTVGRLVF
How it was run: as §1

USP39 = target: T3, USP39 (UniProt Q53GS9)
T3 sequence (whole entry): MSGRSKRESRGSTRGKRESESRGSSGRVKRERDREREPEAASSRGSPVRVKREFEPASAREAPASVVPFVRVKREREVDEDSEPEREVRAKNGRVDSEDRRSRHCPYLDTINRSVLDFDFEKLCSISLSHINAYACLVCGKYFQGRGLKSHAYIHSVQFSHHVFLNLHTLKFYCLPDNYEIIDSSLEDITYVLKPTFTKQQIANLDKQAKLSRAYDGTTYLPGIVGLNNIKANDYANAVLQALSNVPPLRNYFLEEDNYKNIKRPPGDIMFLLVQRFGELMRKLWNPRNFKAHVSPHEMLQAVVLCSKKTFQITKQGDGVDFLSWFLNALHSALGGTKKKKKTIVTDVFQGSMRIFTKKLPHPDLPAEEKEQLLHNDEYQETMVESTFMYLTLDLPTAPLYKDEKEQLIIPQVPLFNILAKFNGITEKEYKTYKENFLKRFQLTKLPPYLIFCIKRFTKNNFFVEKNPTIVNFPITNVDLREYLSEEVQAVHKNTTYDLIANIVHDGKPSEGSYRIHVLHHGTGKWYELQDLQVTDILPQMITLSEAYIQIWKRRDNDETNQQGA
How it was run: as §1

USP4 = target: T4, USP4 (UniProt Q13107)
T4 sequence (whole entry): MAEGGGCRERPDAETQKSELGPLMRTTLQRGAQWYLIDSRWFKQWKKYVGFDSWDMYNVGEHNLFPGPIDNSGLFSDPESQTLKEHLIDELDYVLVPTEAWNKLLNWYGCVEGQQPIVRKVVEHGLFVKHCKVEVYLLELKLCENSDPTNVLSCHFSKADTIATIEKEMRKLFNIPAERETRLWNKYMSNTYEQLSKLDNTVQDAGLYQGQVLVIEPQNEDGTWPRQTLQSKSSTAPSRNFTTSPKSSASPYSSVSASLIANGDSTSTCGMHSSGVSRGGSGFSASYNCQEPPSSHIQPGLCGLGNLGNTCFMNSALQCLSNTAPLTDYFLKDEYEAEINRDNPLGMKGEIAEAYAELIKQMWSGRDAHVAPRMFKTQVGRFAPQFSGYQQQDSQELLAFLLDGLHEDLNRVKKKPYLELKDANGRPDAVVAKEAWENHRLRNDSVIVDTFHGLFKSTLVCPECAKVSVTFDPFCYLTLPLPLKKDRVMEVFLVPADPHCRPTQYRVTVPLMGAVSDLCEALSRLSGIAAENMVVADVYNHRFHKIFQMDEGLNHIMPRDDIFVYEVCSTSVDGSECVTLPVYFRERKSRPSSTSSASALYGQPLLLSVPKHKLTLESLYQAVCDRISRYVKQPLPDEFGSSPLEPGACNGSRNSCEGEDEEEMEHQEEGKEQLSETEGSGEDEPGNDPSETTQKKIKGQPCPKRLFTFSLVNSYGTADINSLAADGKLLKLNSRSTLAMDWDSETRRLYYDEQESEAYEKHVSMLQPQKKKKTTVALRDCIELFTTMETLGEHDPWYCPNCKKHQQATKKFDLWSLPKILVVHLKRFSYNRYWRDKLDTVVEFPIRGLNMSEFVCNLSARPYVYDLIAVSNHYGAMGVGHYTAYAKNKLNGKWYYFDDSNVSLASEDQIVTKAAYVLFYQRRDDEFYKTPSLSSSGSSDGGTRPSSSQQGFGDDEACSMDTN
How it was run: as §1

Measured: log2 ratio of Biotin-Ahx-Ub-VS probe labelling

O=C(CCl)Nc1nc(-c2cccs2)cs1
inactive: USP34 -0.754 | USP36 -0.271 | USP38 -0.092 | USP39 0.197 | USP4 -0.0279
